The record followed here is the antibiotic and cytotoxicity screens of Wong et al. (2023).

Among all 39,000 compounds or so, about 500 (1.3%) were called active. The sample holds actives, similar compounds and a random draw of the others, so the mix is not that of the screen.

This test relates to S. aureus RN4220. The test can be described thus: growth inhibition call (relative growth <= 0.2). The following applies: 50 µM.
Consider `Cn1cnc(CCNC(=O)C[C@H]2CC[C@@H]3[C@H](COC[C@@H](O)CN3C(=O)Nc3ccc(C(F)(F)F)cc3)O2)c1`, for which the growth inhibition call was “inactive”.

Regarding `CCN(CCCc1ccccc1)CCCc1ccccc1.O=C(O)CC(O)(CC(=O)O)C(=O)O`, the growth inhibition call was “inactive”.

Consider `CO[C@@H]1CN(C)C(=O)c2ccc(NS(=O)(=O)c3ccccc3)cc2OC[C@@H](C)N(C(=O)NC(C)C)C[C@H]1C`, for which the growth inhibition call is “inactive”.

With `O=C(Nc1ccccc1)c1ccccc1O`, the growth inhibition call was “active”.

For the molecule `Cn1cnc(CCNC(=O)C[C@H]2CC[C@H]3[C@@H](COC[C@@H](O)CN3C(=O)Nc3ccc(C(F)(F)F)cc3)O2)c1`, the growth inhibition call is “active”.

Take `C[C@H]1CN([C@@H](C)CO)C(=O)c2cc(NC(=O)Cc3ccccc3)ccc2O[C@H]1CN(C)C(=O)Nc1cccc2ccccc12`: the growth inhibition call is “inactive”.

With `CON=C(C(=O)NC1C(=O)N2C(C(=O)O)=C(CSC(=O)c3ccco3)CSC12)c1csc(N)n1.Cl` (stereo unspecified), the growth inhibition call was “active”.

Turning to `C[C@@H]1CCCCO[C@@H](CN(C)S(=O)(=O)c2cn(C)cn2)[C@@H](C)CN([C@@H](C)CO)C(=O)c2cc(NC(=O)CCCN(C)C)ccc2O1`, the growth inhibition call is “inactive”.

Turning to `CO[C@@H](CN(C)S(=O)(=O)c1cn(C)cn1)[C@@H](C)CN(C(=O)Nc1ccc(C(F)(F)F)cc1)[C@@H](C)CO`, the growth inhibition call is “active”.

In the case of `C[N+](C)(C)CCCCCCNC(=O)[C@@H]1C[C@@H]2C(=O)N[C@@H](CCCC[N+](C)(C)C)C(=O)N2[C@@H]1c1ccc(O)cc1`, the growth inhibition call is “active”.

Turning to `NCCCCCNC(=O)[C@@H]1C[C@@H]2C(=O)N[C@@H](CCCCN)C(=O)N2[C@@H]1c1cccc(OCCO)c1`, the growth inhibition call is “inactive”.

On to `COc1ccc(NC(=O)N(C)C[C@@H]2OCCCC[C@H](C)Oc3ccc(NS(=O)(=O)c4ccc(C)cc4)cc3C(=O)N([C@H](C)CO)C[C@H]2C)cc1`, for which the growth inhibition call is “inactive”.

For the molecule `CC[C@H]1OC(=O)C[C@@H](O)[C@H](C)[C@@H](O[C@@H]2O[C@H](C)[C@@H](O)[C@H](N(C)C)[C@H]2O)[C@@H](CCN2C[C@H](C)C[C@H](C)C2)C[C@@H](C)C(=O)/C=C/C(C)=C/[C@@H]1CO[C@@H]1O[C@H](C)[C@@H](O)[C@@H](OC)[C@H]1OC`, the growth inhibition call was “active”.

In the case of `COc1ccc(NC(=O)Nc2ccc3c(c2)C(=O)N([C@@H](C)CO)C[C@H](C)[C@@H](CN(C)S(=O)(=O)c2ccc(Cl)cc2)OCCCC[C@H](C)O3)cc1`, the growth inhibition call was “inactive”.

Turning to `CN(C)C1C(O)=C(C(N)=O)C(=O)C2(O)C(O)=C3C(=O)c4c(O)cccc4C(C)(O)C3CC12.Cl` (stereo unspecified), the growth inhibition call is “inactive”.

As for `CCC(C)C1OC2(C=CC1C)CC1CC(CC=C(C)C(OC3CC(OC)C(OC4CC(OC)C(NC(C)=O)C(C)O4)C(C)O3)C(C)C=CC=C3COC4C(O)C(C)=CC(C(=O)O1)C34O)O2` (stereo unspecified), the growth inhibition call was “inactive”.

For the molecule `O=C(CCCCCNC(=O)OCc1ccc(CO[C@H]2C[C@@H](C3CCCCC3)C=C(C(=O)N3CCN(Cc4ccc5c(c4)OCO5)CC3)O2)cc1)NO`, the growth inhibition call is “inactive”.

Regarding `Cc1ccc(S(=O)(=O)Nc2ccc3c(c2)CC(=O)N([C@@H](C)CO)C[C@H](C)[C@H](CN(C)S(=O)(=O)c2c(C)noc2C)O3)cc1`, the growth inhibition call is “inactive”.

`Cc1noc(C)c1NC(=O)Nc1ccc2c(c1)C(=O)N([C@H](C)CO)C[C@@H](C)[C@H](CN(C)S(=O)(=O)c1ccccc1)OCCCC[C@H](C)O2`: the growth inhibition call is “inactive”.

`O=C(C[C@@H]1CC[C@@H]2[C@H](COC[C@@H](O)CN2S(=O)(=O)c2ccc(Cl)cc2)O1)NCC1CCCCC1`: the growth inhibition call was “inactive”.

Take `CCc1nc2ccc(C(=O)NC3CCN(Cc4ccccc4)CC3)cn2c1N(C)Cc1cc2ccccc2s1`: the growth inhibition call is “inactive”.

`CC(C)(ON=C(C(=O)NC1C(=O)N2C(C(=O)[O-])=C(C[n+]3ccccc3)CSC12)c1csc(N)n1)C(=O)O` (stereo unspecified): the growth inhibition call is “inactive”.

As to `COc1ccc(S(=O)(=O)N(C)C[C@@H]2Oc3ccc(NC(=O)CCN4CCOCC4)cc3CC(=O)N([C@@H](C)CO)C[C@H]2C)cc1`, the growth inhibition call is “inactive”.

Turning to `O=C(C[C@@H]1CC[C@@H]2[C@H](COC[C@@H](O)CN2C(=O)Nc2cccc(F)c2)O1)NCCCN1CCOCC1`, the growth inhibition call is “inactive”.

In the case of `O=C(C[C@H]1C[C@@H]2c3cc(NC(=O)Nc4ccc(C(F)(F)F)cc4)ccc3O[C@@H]2[C@H](CO)O1)NCCc1ccccc1`, the growth inhibition call was “inactive”.

As to `CC(=O)[C@]1(N)Cc2c(O)c3c(c(O)c2[C@@H](O[C@H]2C[C@H](O)[C@H](O)CO2)C1)C(=O)c1ccccc1C3=O`, the growth inhibition call was “inactive”.

Turning to `CNC[C@@H]1OCCCC[C@@H](C)Oc2ccc(NC(=O)Nc3ccc(C(F)(F)F)cc3)cc2C(=O)N([C@@H](C)CO)C[C@@H]1C`, the growth inhibition call is “inactive”.

Regarding `CC(N)O.Cc1cc(CC(C)CC(C)(C)C)n(O)c(=O)c1` (stereo unspecified), the growth inhibition call is “active”.

For `COC(=O)C1=CC(CCCO)=C[C@@H](c2cccs2)N(Cc2cccc(OC(F)(F)F)c2)C=C1C(=O)OC`, the growth inhibition call is “active”.

As for `CO[C@H](CN(C)C(=O)C1CCOCC1)[C@H](C)CN(C(=O)Nc1ccc(C(F)(F)F)cc1)[C@@H](C)CO`, the growth inhibition call is “active”.

For the molecule `COC(=O)c1c(C)cc(OC(=O)c2c(C)cc(O)c(C=O)c2O)c(C)c1O`, the growth inhibition call was “inactive”.

For `C[C@H]1CN([C@@H](C)CO)C(=O)c2c(c3ccccc3n2C)-c2ccccc2CO[C@H]1CN(C)C(=O)Nc1cccc(F)c1`, the growth inhibition call is “inactive”.

Regarding `Clc1ccc(COC(Cn2ccnc2)c2ccc(Cl)cc2Cl)cc1.O=[N+]([O-])O` (stereo unspecified), the growth inhibition call is “inactive”.

On to `CO[C@@H]1CN(C)C(=O)c2ccc(NS(=O)(=O)CC(F)(F)F)cc2OC[C@@H](C)N(C(=O)c2ccc3c(c2)OCO3)C[C@H]1C`, for which the growth inhibition call is “inactive”.

Take `C[C@@H]1CN([C@@H](C)CO)C(=O)c2cc(NC(=O)NC3CCCCC3)ccc2O[C@@H](C)CCCCO[C@H]1CN(C)S(=O)(=O)c1ccc(F)cc1`: the growth inhibition call was “inactive”.

For the molecule `C[C@@H]1CN([C@H](C)CO)C(=O)c2cccc(NS(=O)(=O)c3ccc(F)cc3)c2O[C@H]1CN(C)S(=O)(=O)c1cccs1`, the growth inhibition call was “inactive”.

Regarding `CCn1c(Cl)nc2c1c(=O)n(C)c(=O)n2C`, the growth inhibition call was “inactive”.

Turning to `Cc1noc(C)c1NC(=O)N(C)C[C@@H]1Oc2c(NC(=O)c3ccncc3)cccc2C(=O)N([C@@H](C)CO)C[C@H]1C`, the growth inhibition call was “inactive”.

As for `CCCCCCc1ccc(O)cc1O` [listing 2 of 2 here], the growth inhibition call was “active”.

As to `COc1cccc(NC(=O)N[C@@H]2C=C[C@H](CC(=O)N3CCOCC3)O[C@H]2CO)c1`, the growth inhibition call was “inactive”.

As to `C[n+]1ccn(C[C@@]2(C)[C@H](C(=O)O)N3C(=O)C[C@H]3S2(=O)=O)n1`, the growth inhibition call was “active”.

`O=C1NCc2ccccc21`: the growth inhibition call was “inactive”.

For `C[C@H](CO)N1C[C@H](C)[C@H](CN(C)S(=O)(=O)c2ccccc2)OCCCC[C@H](C)Oc2ccc(NS(=O)(=O)c3cn(C)cn3)cc2C1=O`, the growth inhibition call is “inactive”.

Regarding `C[C@H](N)C(=O)NCC(=O)N[C@H]1CSSC[C@@H](C(=O)O)NC(=O)[C@H](CO)NC(=O)[C@H]([C@@H](C)O)NC(=O)[C@H](Cc2ccccc2)NC(=O)[C@H]([C@@H](C)O)NC(=O)[C@H](CCCCN)NC(=O)[C@H](Cc2c[nH]c3ccccc23)NC(=O)[C@H](Cc2ccccc2)NC(=O)[C@H](Cc2ccccc2)NC(=O)[C@H](CC(N)=O)NC(=O)[C@H](CCCCN)NC1=O`, the growth inhibition call was “inactive”.

For `CCCCCCc1ccc(O)cc1O` [listing 1 of 2 here], the growth inhibition call was “active”.

For the molecule `O=C(NC1CCN(CCCCC2(C(=O)NCC(F)(F)F)c3ccccc3-c3ccccc32)CC1)c1ccccc1-c1ccc(C(F)(F)F)cc1`, the growth inhibition call is “active”.

Turning to `COc1ccc(NC(=O)N(C)C[C@@H]2Oc3ccc(NC(=O)C4CC4)cc3CC(=O)N([C@@H](C)CO)C[C@@H]2C)cc1`, the growth inhibition call is “inactive”.

As to `C[C@@H]1CN([C@H](C)CO)C(=O)Cc2cc(NC(=O)CCCCCC(=O)Nc3ccccc3N)ccc2O[C@@H]1CN(C)C(=O)Nc1ccc(C(F)(F)F)cc1`, the growth inhibition call is “inactive”.

`N#C[C@H](N)c1ccc(Cl)cc1`: the growth inhibition call is “inactive”.

For `CN1CCN(c2cc3c(cc2F)c(=O)c(C(=O)O)cn3-c2ccc(F)cc2)CC1.Cl`, the growth inhibition call is “active”.

On to `C[C@@H]1CCCCO[C@@H](CN(C)C(=O)c2ccncc2)[C@H](C)CN([C@H](C)CO)C(=O)c2cc(NC(=O)C3CCCCC3)ccc2O1`, for which the growth inhibition call is “inactive”.

In the case of `Nc1cccc(-n2cc(CCC(=O)NO)nn2)c1`, the growth inhibition call is “inactive”.

Regarding `C[C@@H]1CN([C@@H](C)CO)C(=O)c2cc(NS(C)(=O)=O)ccc2O[C@@H](C)CCCCO[C@H]1CN(C)S(=O)(=O)c1cn(C)cn1`, the growth inhibition call was “inactive”.

On to `C[C@@H]1CN([C@@H](C)CO)C(=O)Cc2cc(NS(=O)(=O)c3ccccc3)ccc2O[C@@H]1CN(C)Cc1ccc(-c2ccccc2)cc1`, for which the growth inhibition call is “inactive”.

With `CC(C)NC(=O)N(C)C[C@H]1Oc2c(NS(=O)(=O)c3cn(C)cn3)cccc2C(=O)N([C@H](C)CO)C[C@@H]1C`, the growth inhibition call is “inactive”.

In the case of `C[C@H]1CCCCO[C@@H](CN(C)C(=O)Nc2ccc(C(F)(F)F)cc2)[C@@H](C)CN([C@@H](C)CO)C(=O)c2cc(NC(=O)NC3CCCCC3)ccc2O1`, the growth inhibition call was “inactive”.

With `O=C(C[C@H]1CC[C@@H]2[C@H](COC[C@H](O)CN2C(=O)Nc2cccc(Cl)c2)O1)NCc1ccccc1F`, the growth inhibition call is “inactive”.

For `Cc1nccn1-c1ccc(CN)cc1`, the growth inhibition call is “inactive”.

Turning to `Cc1ccc(-c2ccc3c(c2)O[C@H](CN(C)C(=O)NC(C)C)[C@@H](C)CN([C@@H](C)CO)S3(=O)=O)cc1`, the growth inhibition call is “inactive”.

Turning to `COc1ccc(S(=O)(=O)N(C)C[C@H]2OCCCC[C@H](C)Oc3ccc(NC(=O)CCC(F)(F)F)cc3C(=O)N([C@H](C)CO)C[C@H]2C)cc1`, the growth inhibition call was “inactive”.

As to `COc1ccc(S(=O)(=O)Nc2ccc3c(c2)C(=O)N([C@H](C)CO)C[C@H](C)[C@H](CN(C)C(=O)Nc2c(C)noc2C)O3)cc1`, the growth inhibition call was “inactive”.

Take `COc1ccc2ccccc2c1-c1c(OC)ccc2ccccc12`: the growth inhibition call was “inactive”.

On to `CCCN(C)C[C@@H]1OCCCC[C@@H](C)Oc2ccc(NS(=O)(=O)c3cn(C)cn3)cc2C(=O)N([C@@H](C)CO)C[C@@H]1C`, for which the growth inhibition call is “inactive”.

With `COC(=O)c1c(-c2c(Cl)cccc2Cl)noc1-c1cnn(-c2cccc(Cl)c2)c1C(F)(F)F`, the growth inhibition call is “inactive”.

Take `O=C(C[C@@H]1CC[C@H]2[C@@H](COC[C@H](O)CN2C(=O)Nc2cccc(F)c2)O1)NCc1ccccc1Cl`: the growth inhibition call is “inactive”.

Consider `O=C(CN1CCOCC1)N/N=C/c1ccc([N+](=O)[O-])o1`, for which the growth inhibition call is “active”.

As to `COC1C(O)CC(=O)OC(C)CC=CC=CC(OC2CCC(N(C)C)C(C)O2)C(C)CC(CC=O)C1OC1OC(C)C(OC2CC(C)(O)C(O)C(C)O2)C(N(C)C)C1O` (stereo unspecified), the growth inhibition call is “active”.

For `C[C@H]1CCCCO[C@H](CN(C)CC2CCCCC2)[C@@H](C)CN([C@@H](C)CO)C(=O)c2cc(NC(=O)C3CCCCC3)ccc2O1`, the growth inhibition call is “inactive”.

Regarding `CO[C@@H]1CN(C)C(=O)c2cc(NC(=O)C3CCCC3)ccc2OC[C@@H](C)N(C(=O)Nc2ccc(C(F)(F)F)cc2)C[C@H]1C`, the growth inhibition call was “inactive”.

For the molecule `Cc1noc(C)c1NC(=O)Nc1ccc2c(c1)C(=O)N([C@@H](C)CO)C[C@@H](C)[C@H](CN(C)C(=O)Nc1ccc(C(F)(F)F)cc1)O2`, the growth inhibition call was “inactive”.

As for `CCOc1ccc(CO[C@@H]2O[C@H](CO)[C@@H](O)[C@H](O)[C@H]2NC(C)=O)cc1OC`, the growth inhibition call is “inactive”.

As for `O=C(NC(CO)C(O)c1ccc([N+](=O)[O-])cc1)C(Cl)Cl` (stereo unspecified), the growth inhibition call is “active”.

Turning to `CCCCN(CCCC)CCCOC(=O)c1ccc(N)cc1.O=S(=O)(O)O`, the growth inhibition call was “inactive”.

On to `Cc1ccc(OCc2ccc(Cl)cc2)c(C(C)(C)C)c1`, for which the growth inhibition call was “inactive”.

As for `COc1ccc(C2=N[C@H](c3ccc(Cl)cc3)[C@H](c3ccc(Cl)cc3)N2C(=O)N2CCNC(=O)C2)c(OC(C)C)c1`, the growth inhibition call was “inactive”.

For `CO[C@@H]1CN(C)C(=O)c2ccc(NC(=O)C3CC3)cc2OC[C@@H](C)N(C(=O)Nc2ccc(C(F)(F)F)cc2)C[C@H]1C`, the growth inhibition call is “inactive”.
